Test results taken from PubChem BioAssay.
Calls of active or inactive are those of the source.

How the values were obtained:
[1] = binders of probe aFSTL3 on microarray, primary screen, stem cell growth factor project, biochemical, small-molecule microarray, fluorescence 635/667 (AID 1064); conditions: higher = more signal;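 further: measures binding of the biotinylated anti-FSTL3 antibody to printed compounds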
[2] = binders from COS7 lysate, DM2A8 probe, primary screen, torsin A project, cell lysate, small-molecule microarray, fluorescence 635/667 (AID 1065); conditions: higher = more signal, COS7 lysate expressing mutant human TOR1A
[3] = binders of probe aFGF2 on microarray, primary screen, stem cell growth factor project, biochemical, small-molecule microarray, fluorescence 635/667 (AID 1067); conditions: higher = more signal;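 further: measures binding of biotinylated aFGF2 protein to printed compounds on slides; z-score merges feature fluorescence and signal-to-noise across triplicate slides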
[4] = binders of probe aFGF10 on microarray, primary screen, stem cell growth factor project, biochemical, small-molecule microarray, fluorescence 635/667 (AID 1071); conditions: higher = more signal;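 further: score merges 667 nm spot intensity and signal to noise from triplicate slides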
[5] = molecular target: Neurogenic locus notch homolog protein 2 (Homo sapiens) (UniProt Q04721); test: Notch2 binders on small-molecule microarrays, primary screen, biochemical, small-molecule microarray, 635 nm fluorescence, stem cell growth factors (AID 1073); conditions: Notch2 binding, higher = more signal
Chain of Neurogenic locus notch homolog protein 2 (Homo sapiens) (Q04721 whole entry, looked up, canonical isoform): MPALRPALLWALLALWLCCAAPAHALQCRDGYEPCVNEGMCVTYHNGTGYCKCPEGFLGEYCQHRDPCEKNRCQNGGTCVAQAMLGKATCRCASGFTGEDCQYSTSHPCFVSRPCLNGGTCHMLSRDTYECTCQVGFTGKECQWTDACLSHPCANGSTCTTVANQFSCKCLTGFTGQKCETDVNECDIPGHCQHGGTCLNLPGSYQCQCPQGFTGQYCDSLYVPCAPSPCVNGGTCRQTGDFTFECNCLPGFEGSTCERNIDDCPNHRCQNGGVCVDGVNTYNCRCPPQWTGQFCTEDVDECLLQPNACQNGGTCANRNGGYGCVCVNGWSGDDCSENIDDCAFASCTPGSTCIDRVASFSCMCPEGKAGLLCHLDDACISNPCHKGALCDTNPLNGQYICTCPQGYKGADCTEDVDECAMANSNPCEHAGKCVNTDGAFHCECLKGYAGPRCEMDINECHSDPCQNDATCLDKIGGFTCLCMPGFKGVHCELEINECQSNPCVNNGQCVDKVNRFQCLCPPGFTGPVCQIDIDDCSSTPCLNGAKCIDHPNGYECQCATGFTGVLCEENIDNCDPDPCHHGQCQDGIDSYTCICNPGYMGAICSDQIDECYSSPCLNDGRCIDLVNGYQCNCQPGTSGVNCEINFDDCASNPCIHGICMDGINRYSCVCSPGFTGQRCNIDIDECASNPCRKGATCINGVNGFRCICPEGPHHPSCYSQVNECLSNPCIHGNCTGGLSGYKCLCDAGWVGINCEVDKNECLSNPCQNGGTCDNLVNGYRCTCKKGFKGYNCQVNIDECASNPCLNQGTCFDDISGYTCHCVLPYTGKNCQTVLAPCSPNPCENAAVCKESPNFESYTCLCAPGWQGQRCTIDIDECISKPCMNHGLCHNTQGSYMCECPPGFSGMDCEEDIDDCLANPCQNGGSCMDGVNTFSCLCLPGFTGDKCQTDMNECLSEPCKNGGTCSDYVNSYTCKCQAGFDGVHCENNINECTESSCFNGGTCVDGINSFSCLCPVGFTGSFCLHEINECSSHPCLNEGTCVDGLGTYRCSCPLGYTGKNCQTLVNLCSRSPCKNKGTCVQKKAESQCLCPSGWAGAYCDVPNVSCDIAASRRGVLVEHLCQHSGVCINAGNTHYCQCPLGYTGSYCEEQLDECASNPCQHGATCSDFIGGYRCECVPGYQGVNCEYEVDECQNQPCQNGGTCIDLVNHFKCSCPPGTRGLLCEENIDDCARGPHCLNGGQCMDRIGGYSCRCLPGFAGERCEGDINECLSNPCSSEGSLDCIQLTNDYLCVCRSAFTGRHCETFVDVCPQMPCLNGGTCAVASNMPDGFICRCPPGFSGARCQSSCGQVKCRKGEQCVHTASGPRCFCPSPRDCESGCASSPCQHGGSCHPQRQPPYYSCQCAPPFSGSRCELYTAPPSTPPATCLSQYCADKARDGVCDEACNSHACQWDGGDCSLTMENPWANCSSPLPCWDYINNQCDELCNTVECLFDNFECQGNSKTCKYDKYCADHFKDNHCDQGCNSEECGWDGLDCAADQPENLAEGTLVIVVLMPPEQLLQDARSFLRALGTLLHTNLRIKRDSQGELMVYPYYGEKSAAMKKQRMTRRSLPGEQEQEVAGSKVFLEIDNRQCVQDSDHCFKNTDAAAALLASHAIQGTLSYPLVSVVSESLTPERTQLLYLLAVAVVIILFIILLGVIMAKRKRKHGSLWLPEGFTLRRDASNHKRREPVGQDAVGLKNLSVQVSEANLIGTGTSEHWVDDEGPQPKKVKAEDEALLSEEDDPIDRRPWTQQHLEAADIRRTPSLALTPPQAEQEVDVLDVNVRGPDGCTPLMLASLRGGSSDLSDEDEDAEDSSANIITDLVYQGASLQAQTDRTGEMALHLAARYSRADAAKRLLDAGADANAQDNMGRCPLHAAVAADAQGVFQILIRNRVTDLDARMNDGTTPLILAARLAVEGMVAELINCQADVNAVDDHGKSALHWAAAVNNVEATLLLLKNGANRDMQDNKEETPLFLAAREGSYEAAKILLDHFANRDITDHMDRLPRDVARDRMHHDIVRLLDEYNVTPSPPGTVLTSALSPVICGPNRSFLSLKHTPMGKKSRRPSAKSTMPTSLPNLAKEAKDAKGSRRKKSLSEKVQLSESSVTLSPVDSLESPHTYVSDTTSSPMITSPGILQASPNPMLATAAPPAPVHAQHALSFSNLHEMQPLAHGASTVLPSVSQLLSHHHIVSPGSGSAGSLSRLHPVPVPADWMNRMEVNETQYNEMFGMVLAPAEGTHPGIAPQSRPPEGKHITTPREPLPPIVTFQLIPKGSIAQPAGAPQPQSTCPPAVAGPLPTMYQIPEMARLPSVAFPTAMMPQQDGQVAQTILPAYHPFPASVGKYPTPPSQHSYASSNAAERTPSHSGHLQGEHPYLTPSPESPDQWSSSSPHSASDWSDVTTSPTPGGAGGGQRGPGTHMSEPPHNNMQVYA

[6] = molecular target: Pro-neuregulin-1, membrane-bound isoform (Homo sapiens) (UniProt Q02297); test: NRG1 binders on small-molecule microarrays, primary screen, psychiatric disease protein project, biochemical, small-molecule microarray, fluorescence 635/667 (AID 1075); conditions: NRG1 binding, 635 nm fluorescence, higher = more signal;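 further: score combines 667 nm spot fluorescence with signal to noise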
Chain of Pro-neuregulin-1, membrane-bound isoform (Homo sapiens) (Q02297 whole entry, looked up, the tested form may be a part, canonical isoform): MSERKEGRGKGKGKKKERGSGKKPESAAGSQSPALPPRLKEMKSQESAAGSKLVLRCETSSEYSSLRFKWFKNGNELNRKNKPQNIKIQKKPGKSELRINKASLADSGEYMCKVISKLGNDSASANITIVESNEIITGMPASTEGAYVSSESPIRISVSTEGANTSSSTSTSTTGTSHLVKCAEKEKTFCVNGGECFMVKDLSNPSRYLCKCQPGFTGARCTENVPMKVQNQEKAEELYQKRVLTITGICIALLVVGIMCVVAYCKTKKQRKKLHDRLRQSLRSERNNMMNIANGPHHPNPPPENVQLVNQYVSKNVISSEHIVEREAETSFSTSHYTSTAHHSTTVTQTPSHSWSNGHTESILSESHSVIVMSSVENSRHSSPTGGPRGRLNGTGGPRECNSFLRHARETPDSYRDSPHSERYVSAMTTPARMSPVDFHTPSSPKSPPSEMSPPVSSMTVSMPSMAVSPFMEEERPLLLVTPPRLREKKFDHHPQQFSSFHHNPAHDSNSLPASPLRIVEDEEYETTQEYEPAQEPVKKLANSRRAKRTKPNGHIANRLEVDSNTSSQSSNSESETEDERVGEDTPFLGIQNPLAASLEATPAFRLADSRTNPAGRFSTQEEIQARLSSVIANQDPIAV

[7] = tested on: Neuregulin-1 EGF-like domain; test: binders of neuregulin-1 EGF-like domain, primary screen, biochemical, small-molecule microarray, 635 nm fluorescence (AID 1081); conditions: small-molecule microarray binding, higher = more signal;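 further: binding of the protein to compounds printed on small-molecule microarray slides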
[8] = FRG1 promoter luciferase signal modulators, primary screen, FRG1 inhibition for FSHD, cell-based, C2C12 myotubes, firefly/Renilla luciferase, luminescence (AID 1084); conditions: higher = more signal, called active from +8 up or from −8 down
[9] = binders of probe aFST on microarray, primary screen, stem cell growth factor project, biochemical, small-molecule microarray, fluorescence 635/667 (AID 1086); conditions: higher = more signal;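 further: score merges 667 nm fluorescence with signal-to-noise of each printed compound spot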
[10] = binders of probe aHhip on microarray, primary screen, stem cell growth factor project, biochemical, small-molecule microarray, fluorescence 635/667 (AID 1087); conditions: higher = more signal;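 further: score merges spot fluorescence at 667nm with spot signal to noise ratio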

| SMILES | composite z-score [1] | composite z-score [2] | composite z-score [3] | composite z-score [4] | composite z-score [5] | composite z-score [6] | composite z-score [7] | z-score [8] | composite z-score [9] | composite z-score [10] |
| --- | --- | --- | --- | --- | --- | --- | --- | --- | --- | --- |
| O=C(NCC(O)CO)[C@]1(CCS(=O)(=O)c2ccccc2)N=C(c2ccc(OCCCO)cc2)O[C@@H]1c1ccccc1 (stereo not given in full) | 0.871 | 1.87 | -0.0064 | -0.299 | 0.158 | 2.3 | 1.3 | 0.47 (inactive) | 1.08 | -0.288 |
| COCCOC(=O)N1C(=O)[C@@]2(c3cc(C#CC4=CCCCC4)ccc31)[C@H](C(=O)N1CCN(c3ncccn3)CC1)[C@H]1C(=O)O[C@H](c3ccccc3)[C@H](c3ccccc3)N1[C@@H]2c1ccc(OCCO)cc1 | 0.121 | 0.181 | 0.0533 | 0.723 | 1.42 | -0.289 | 1.17 | 0.384 (inactive) | 0.824 | 0.109 |
| CCCCC(=O)N(Cc1ccccc1F)[C@@H]1CC(C(=O)NCCO)=C[C@H](Oc2c(I)cc(CO)cc2OC)[C@H]1O | -0.451 | 0.686 | -0.0462 | 0.228 | 1.17 | 1.47 | 1.42 | -0.84 (inactive) | 0.442 | 0.27 |
| C=C[C@@H](C)[C@@H](OC(=O)Nc1ccc(OC)cc1)c1ccc(O)c2ccccc12 | -0.262 | 0.173 | -0.0423 | 0.245 | -0.11 | 0.543 | 1.03 | 2.58 (inactive) | 0.105 | -0.128 |
| CCOC(=O)C[C@H]1[C@H](OC(=O)c2ccc(C(=O)c3ccccc3)cc2)[C@@H](NC(=O)c2ccc3ccccc3n2)c2cc(OCCCO)ccc2N1C(=O)c1ccc2ccccc2n1 | -0.153 | 0.0772 | -0.16 | 0.56 | 0.876 | 1 | 0.421 | -2.18 (inactive) | 0.845 | -0.201 |
| CCCNC(=O)[C@@]1(C)c2ccccc2C(=O)N(C(C)C)[C@H]1c1ccc(CO)cc1 | 1.01 | -0.214 | -0.0704 | -0.425 | -0.963 | 0.447 | 1.3 | -0.51 (inactive) | -0.35 | -0.226 |
| C=C(C(=O)CC[C@@H](OC(=O)c1cccnc1)c1ccc(CO)o1)C(C)C | -0.35 | 0.328 | -0.019 | 0.715 | 0.29 | 1.08 | 0.592 | 0.305 (inactive) | 0.337 | 0.0373 |
| [N-]=[N+]=Nc1ccccc1[C@H]1OC(c2ccc(OCCCO)cc2)=N[C@@]1(CCS(=O)(=O)c1ccccc1)C(=O)N1CCOCC1 | 1.84 | 0.962 | 0.45 | 1.13 | 1.7 | 1.66 | 1.27 | 5.15 (inactive) | 1.53 | -0.372 |
| CN1C(=O)C2C(C1=O)C1C=C(c3ccc(CO)cc3)C2C(C2CC2)N1Cc1sc2ccccc2c1Cl (stereo not given) | 0.0497 | 1.17 | 0.0311 | 1.02 | 1.68 | 1.41 | 0.866 | -2.04 (inactive) | 0.391 | 0.2 |
| CO[C@H]1O[C@H](CO)[C@@H](OC(=O)Nc2ccc3c(c2)OCO3)[C@H](OC(=O)Nc2ccc3c(c2)OCO3)[C@H]1OC(=O)Nc1ccc2c(c1)OCO2 | 0.0472 | -0.235 | 0.0575 | 0.844 | 1.39 | 1.83 | 1.25 | 6.05 (inactive) | 0.634 | -0.0296 |
| Cc1ccc([C@H]2C(C(=O)O)=C[C@@H](C(C)C)N2S(=O)(=O)c2ccc(C)cc2)cc1 | -0.0974 | -0.304 | -0.0667 | 0.163 | 1.14 | 1.19 | 1.31 | -1.57 (inactive) | 0.384 | -0.287 |
| CC(C)CNC(=O)[C@@]1(C)c2ccccc2C(=O)N(C(C)C)[C@H]1c1ccc(CO)cc1 | 0.095 | -0.456 | -0.0803 | -0.435 | -1.78 | 0.0276 | -0.266 | 0.0705 (inactive) | -0.37 | 0.0424 |
| Cc1ccc(S[C@]2(C(=O)NCCCN(C)C)CC(=O)N(Cc3ccccc3)[C@@H]2c2ccc(CO)cc2)cc1 | 1.15 | -0.533 | -0.145 | -0.193 | -1.24 | -0.234 | -1.11 | -1.76 (inactive) | -0.101 | -0.409 |
| O=C1OCC=C[C@H]2OC34C=CCN(Cc5ccccc5)C(=O)[C@H]3N(CCCO)C(=O)[C@@H]4[C@@H]12 (stereo not given in full) | 0.646 | -0.815 | 0.0661 | -0.17 | -0.286 | 2.42 | 1.42 | 0.0735 (inactive) | 0.245 | 0.902 |
| O=C1O[C@@H](c2ccccc2)[C@@H](c2ccccc2)N2[C@@H](c3ccccc3OCCO)[C@]3(C(=O)Nc4ccc(C#CC5(O)CCCCCC5)cc43)[C@@H](C(=O)NC[C@H](O)c3ccccc3)[C@H]12 | 1.99 | 0.142 | 0.0924 | 1.03 | 0.81 | 1.75 | 1.24 | -1.2 (inactive) | 1.74 | 0.0145 |
| C=C(COC)/C(=C/C[C@H](OC(C)=O)c1ccccc1OCCO)c1cnc2ccccc2c1 | -0.419 | -0.288 | -0.0366 | 1.08 | 1.33 | 1.19 | 1.13 | -0.267 (inactive) | 0.101 | 0.142 |
| CO[C@H]1O[C@H](CO)[C@@H](OC(=O)Nc2ccccc2-c2ccccc2)[C@H](OC(=O)Nc2ccccc2-c2ccccc2)[C@H]1OC(=O)Nc1ccccc1-c1ccccc1 | -0.0136 | 1.68 | 0.17 | 1.17 | 1.4 | 0.885 | 1.42 | 0.849 (inactive) | 0.374 | 0.245 |

| SMILES | composite z-score [1] | composite z-score [2] | composite z-score [3] | composite z-score [4] | composite z-score [5] | composite z-score [6] | composite z-score [7] | z-score [8] | composite z-score [9] | composite z-score [10] |
| --- | --- | --- | --- | --- | --- | --- | --- | --- | --- | --- |
| CC1CC/C=C\[C@H]2OC34C=CCN(c5ccc6ccccc6c5)C(=O)[C@H]3N(CCCCCO)C(=O)[C@@H]4C2C(=O)O1 (stereo not given in full) | -0.46 | -0.0205 | -0.159 | -1.01 | -1.04 | -0.712 | -0.734 | 0.772 (inactive) | -0.818 | -0.306 |
| C=C(COC)C(=O)CC[C@H](OC(=O)c1cccnc1)c1ccccc1OCCO | -0.0665 | 0.903 | -0.0004 | 0.675 | 0.928 | 0.599 | 1.24 | 0.445 (inactive) | 0.437 | -0.236 |
| COCC1=C([C@H](O)CCc2ccccc2)[C@H](CO)[C@@H]2C(=O)N(Cc3ccccc3)C(=O)[C@@H]2C1 | -0.286 | -0.133 | -0.101 | 0.085 | 0.258 | -0.295 | -0.112 | -0.4 (inactive) | -0.0829 | -0.249 |
| COCCCNC(=O)[C@]1(Cc2ccccc2N=[N+]=[N-])N=C(c2ccc(OCCCO)cc2)O[C@@H]1c1ccccc1CN=[N+]=[N-] | 0.201 | 0.157 | 0.182 | 1.05 | 1.68 | 1.49 | 1.33 | -0.0402 (inactive) | 1.33 | -0.0296 |
| O=C(N1CCCCC1)[C@]1(CCS(=O)(=O)c2ccccc2)N=C(c2ccc(OCCCO)cc2)O[C@@H]1c1ccccc1 | 1.04 | 0.815 | 0.215 | 0.803 | 0.773 | 1.49 | 1.11 | -1.79 (inactive) | 0.636 | 0.0623 |
| CC(C)(C)OC(=O)CC[C@@]1(C(=O)N2CCOCC2)N=C(c2ccc(OCCCO)cc2)O[C@@H]1c1ccccc1N=[N+]=[N-] | 0.0033 | 1.13 | 0.213 | 0.883 | 1.43 | 1.75 | 1.29 | 0.97 (inactive) | 1.57 | 0.142 |
| COCCOC(=O)N1C(=O)[C@@]2(c3cc(C#Cc4ccc(OC)cc4)ccc31)[C@H](C(N)=O)[C@H]1C(=O)O[C@H](c3ccccc3)[C@H](c3ccccc3)N1[C@@H]2c1ccc(O)cc1 | -0.39 | -0.343 | -0.167 | -0.206 | -1.64 | -0.55 | -0.297 | 0.961 (inactive) | -1.05 | -0.376 |
| Cn1c2c(c3ccccc31)C(=O)C1NC2C=CC1(C)C(=O)OCc1ccccc1 (stereo not given) | 1.03 | 0.979 | -0.176 | -1.31 | -1.15 | 1.06 | 0.467 | -1.52 (inactive) | -0.478 | -0.0645 |
| O=C1c2ccccc2[C@@]2(Cc3ccccc3N(Cc3ccccc3)C2=O)[C@H](c2ccc(CO)cc2)N1Cc1ccccc1C(F)(F)F | 0.178 | -1.44 | -0.083 | -0.236 | -0.233 | 0.363 | 0.114 | -0.366 (inactive) | -0.0954 | -0.125 |
| COc1ccc([Si](C)(C)[C@H]2[C@H](CC(=O)N3CCC[C@H]3CO)O[C@@]3(C(=O)N(c4ccccc4)c4ccccc43)[C@@H]2C)cc1 | -0.371 | 0.509 | -0.17 | 0.134 | -0.568 | 0.0644 | 1.05 | -1.74 (inactive) | 0.0963 | -0.261 |
| COC(=O)c1c(CC[C@@H](CO)NC(=O)Nc2ncn[nH]2)oc(C(=O)Cc2ccccc2)c1C(=O)OC | -0.468 | -0.0764 | -0.214 | 0.511 | 1.21 | 0.163 | 0.778 | 0.004 (inactive) | 0.524 | 0.0722 |
| O=C1O[C@@H](c2ccccc2)[C@@H](c2ccccc2)N2[C@@H](c3ccc(O)cc3)[C@]3(C(=O)Nc4ccccc43)[C@@H](C(=O)N3CCCCCCC3)[C@H]12 | 3.65 | 1.15 | 0.937 | 0.525 | 0.519 | 2.22 | 1.35 | -4.16 (inactive) | 2.99 | 1.07 |
| O=C1O[C@@H](c2ccccc2)[C@@H](c2ccccc2)N2[C@@H](c3ccc(O)cc3)[C@]3(C(=O)Nc4ccc(C#CCCO)cc43)[C@@H](C(=O)N3CCCCCCC3)[C@H]12 | 2.71 | 1.72 | 0.442 | 0.888 | 0.347 | 1.62 | 1.25 | -1.61 (inactive) | 2.57 | 1.64 |
| C=C(C(=O)CC[C@@H](OC(C)=O)c1ccc(OCCO)cc1)C(C)C | 0.0823 | 0.366 | -0.0676 | 0.853 | 0.146 | 0.845 | 1.19 | 2.4 (inactive) | -0.193 | -0.287 |
| CCOC(=O)C[C@H]1[C@H](OC(=O)c2cc3ccccc3oc2=O)[C@@H](NC(=O)c2ccc3ccccc3c2)c2cc(OCCCO)ccc2N1C(=O)c1ccccc1 | -0.444 | -0.183 | 0.0087 | 0.973 | 0.525 | -0.0064 | 1.13 | 0.0705 (inactive) | 0.623 | -0.0994 |
| CCCCCCCCCCC(O)C1C=CC2C(=O)N(c3ccccc3)C(=O)C2N1Nc1ccc([N+](=O)[O-])cc1 (stereo not given) | -0.325 | 0.112 | -0.0107 | 0.461 | 1.44 | 1.11 | 1.05 | 1.39 (inactive) | 0.574 | -0.199 |
